This passage reports CPE inhibition results from PubChem BioAssay AID540333 (Southern Research Specialized Biocontainment Screening …, 2011).

The whole screen tested about 10,000 compounds, of which about 320 (3.2%) were called active. Rule as the data show it: active = CPE inhibition mostly above about 9.1% (no sharp cut-off); inactive = mostly below about 7.2%. The list comes from a sample in which actives are over-represented; it also holds similar structures and randomly drawn compounds.

The nature of the test: Dengue virus cytopathic effect inhibitors, cell-based, CPE readout, HTS (AID 540333). The settings on record: Dengue virus CPE inhibition in host cells, at 20 µM; active compounds read high.
In the case of `CC(C)C[C@@]12C(=O)N(c3cccc(F)c3)C(=O)N1[C@H](c1ccc(Br)cc1)[C@@H]1C(=O)N(C(C)(C)C)C(=O)[C@@H]12`, the CPE inhibition was 52.3% (active). On to `COc1ccc(S(=O)(=O)N2CCOCC2)cc1NC(=O)c1cc2c(s1)CCCC2`, for which the CPE inhibition is 0.62% (inactive).

With `Cc1ccc(NC(=O)C(c2ccc(Cl)cc2Cl)N2CCCC2)cc1` (stereo not drawn), the CPE inhibition is 11.5% (active). The same measure for `CN(C(=O)COC(=O)c1cc(-c2ccccc2Cl)nc2ccccc12)C1CCS(=O)(=O)C1` (stereo not drawn): “inactive”; for `CCCCc1nn2c(N)c(/C=C3\C=Nc4ccccc43)c(=O)nc2s1`: “inactive”. Take `CCCCCCCNC(=O)C1(CC2CC(c3cccc(Br)c3)=NO2)CCNCC1` (stereo not drawn): the CPE inhibition entry was “inactive”.

On to `Cn1c2ccccc2c(=O)c2c(=O)n(C3CCCCC3)c(-c3ccco3)nc21`, for which the CPE inhibition was 10.4% (inactive). Regarding `CCCCn1c(=N)n(CCOc2ccc(C)cc2)c2ccccc21`, the CPE inhibition result is “inactive”. Regarding `CCCOC(=O)c1ccc(NC(=O)C(CC)CC)cc1`, the CPE inhibition entry is “inactive”.

On to `COC(=O)c1ccccc1NC(=S)N(Cc1ccc2c(c1)OCO2)Cc1cc2ccc(OC)cc2[nH]c1=O`, for which the CPE inhibition was 23.8% (active). Under `C=CCN1c2ccccc2[C@]23C[C@@H](C(=O)OC)N(C(=O)NC4CCCC4)C2=NC(C(=O)OC)=C(C(=O)OC)[C@H]13` stands 0.19% (inactive); under `O=C1CCCc2c1cc(-c1ccccc1)n2-c1ccc(O)cc1`, 1.72% (inactive). The same measure for `CCOc1ccc(/C(O)=C2/C(=O)C(=O)N(CC3CCCO3)C2c2cccs2)cc1` (stereo not drawn): 0.87% (inactive). Under `O=C(NN1C(=O)/C(=C\c2cccnc2)SC1=S)C(c1ccccc1)c1ccccc1` stands “inactive”.

Take `COc1ccc(CCN(C)c2ccc(S(=O)(=O)N3CCCC3)cc2[N+](=O)[O-])cc1OC`: the CPE inhibition result is “inactive”. On to `CCCc1nnc(NC(=O)CCC(=O)N2CCN(C3c4ccccc4-c4ccccc43)CC2)s1`, for which the CPE inhibition result is “inactive”. Under `Cc1cc(C)nc(N/N=C/C2=C(N3CCOCC3)C(=C\c3ccc(Cl)cc3)/CC2)n1` stands 15.6% (active); under `O=C(CSc1nc2ccccc2s1)Nc1ccc(Cl)c(S(=O)(=O)N2CCOCC2)c1`, 0.03% (inactive); under `COc1ccc(NC(=O)c2ccc(C#N)cc2)cc1NS(=O)(=O)c1ccc(F)cc1`, “inactive”. Under `CCOC(=O)[C@@H]1[C@H]2COc3cc(OC)ccc3[C@@H]2N2C(=O)N(c3ccccc3)C(=O)[C@]12C` stands 0.065% (inactive); under `O=C1NC(c2ccc(-c3ccccc3[N+](=O)[O-])o2)C(C(=O)c2ccc(F)cc2)C(O)(C(F)(F)F)N1` (stereo not drawn), 23.4% (active); under `CCOc1cc(/C=C2\NC(=S)N(c3c(C)n(C)n(-c4ccccc4)c3=O)C2=O)ccc1O`, 0.065% (inactive). The same measure for `Cc1cc(C)cc(N(C(=O)Cn2nnc(-c3ccccc3)n2)C(C(=O)NC2CCCCC2)c2ccccn2)c1` (stereo not drawn): 2.08% (inactive); for `Cc1cccc(NC(=S)N2CCCCCC2)c1`: 0.335% (inactive); for `O=[N+]([O-])c1ccc2nc(-c3ccccc3)cc(-c3ccccc3)c2c1`: 1.14% (inactive). On to `O=C(CCSCCc1ccccn1)Nc1c(F)c(F)c(F)c(F)c1F`, for which the CPE inhibition entry was “inactive”.

With `O=C(CCc1ccccc1)NCCSCc1c(F)cccc1Cl`, the CPE inhibition result is “inactive”.

Take `CCCCCC(=O)Nc1ccccc1N1CCOCC1`: the CPE inhibition was 0.445% (inactive). Under `Cc1ccc(N=Cc2cc3c(cc2O)OC(N)=C(C#N)C3c2ccccc2)cc1` (stereo not drawn) stands 23.4% (active); under `COc1ccc(CCNC(=O)COC(=O)C2CCCCC2)cc1`, 0.035% (inactive).

As for `Cc1ccc([N+](=O)[O-])cc1S(=O)(=O)NCCc1c(C)[nH]c2ccccc12`, the CPE inhibition is 1.95% (inactive). The same measure for `CCCCC(=O)Nc1cccc(NC(=S)NC(=O)Cc2ccccc2)c1`: 0.515% (inactive). As for `Cc1ccc(NC(=O)c2cc(S(=O)(=O)NCCc3ccccc3)ccc2F)cc1Cl`, the CPE inhibition was 2.79% (inactive). The same measure for `O=C(CSc1nnc(CNC(=O)C23CC4CC(CC(C4)C2)C3)n1-c1ccc(F)cc1)Nc1ccc(F)cc1`: 3.73% (inactive); for `CC1CC(C)CN(C(=O)C(NS(=O)(=O)c2ccc(Br)s2)c2ccccc2)C1` (stereo not drawn): 24.6% (active).

For the compound `COc1ccc(C2=NN(C(=O)CSc3nc4ccccc4s3)C(c3ccc(OC)cc3)C2)cc1` (stereo not drawn), the CPE inhibition is 2.96% (inactive). Under `COc1cc(OC)cc(-c2c(-c3ccc(F)cc3)c3cc(-c4cnc(OC)nc4)ccc3n2C)c1` stands 2.91% (inactive); under `CCCCC1=CC2=CC(=O)C(C)(OC(=O)CC)C(=O)C2=CN1C1CCCC1` (stereo not drawn), 20.9% (active); under `CC(C)CN(CC(C)C)C(=O)CCCC(=O)N(CC(C)C)CC(C)C`, “inactive”. Under `CC(=O)O[C@H]1CC[C@@]2(C)[C@@H](CC[C@H]3[C@@H]4CC[C@H](C(C)O)[C@@]4(C)CC(=O)[C@@H]32)C1` (stereo partly drawn) stands “inactive”; under `COc1ccc(-c2cc(C(=O)OCC(=O)Nc3ccc4c(c3)OCO4)c3ccccc3n2)cc1`, 0.175% (inactive). The same measure for `CCOC(=O)C(=NC1CCCCC1)NNc1cccc(C(F)(F)F)c1`: 5.4% (inactive); for `Cc1ccc(NP(=O)(c2ccc(N(C)C)cc2NC(=O)c2cccs2)N2CCOCC2)cc1Cl` (stereo not drawn): 28.7% (active); for `CCOC(=O)CCCNC(=O)COC(=O)[C@@H]1CCCN1S(=O)(=O)c1ccc(Cl)cc1`: “inactive”.

In the case of `FC(F)Oc1ccc(NC(=S)NCc2ccccc2)cc1`, the CPE inhibition entry is “inactive”. Turning to `CCC(C)Sc1nnc(CNC(=O)C23CC4CC(CC(C4)C2)C3)n1C1CCCCC1` (stereo not drawn), the CPE inhibition was 12.2% (active). Under `Cc1ccc(Oc2nc3ccccn3c(=O)c2/C=C(\C#N)C(=O)Nc2c(C)n(C)n(-c3ccccc3)c2=O)c(C)c1` stands 0.875% (inactive); under `COc1ccc2c(c1)-c1nc(/N=C/c3ccc(O)c(OC)c3)sc1CC2`, 1.8% (inactive); under `COc1ccccc1CNC(=O)C(Cc1c[nH]c2ccccc12)NC(=O)OCc1ccccc1` (stereo not drawn), 6.32% (inactive). The same measure for `CC1=CC(C)(C)N(C(=O)CSc2nnc(N)s2)c2ccccc21`: 0.04% (inactive); for `CCOC(=O)c1c(CSc2ccc(C)cc2)oc2ccc(O)cc12`: 20.7% (active); for `Cc1cccc(Nc2nnc(SCC(=O)NC3CCCc4ccccc43)s2)c1C` (stereo not drawn): 14.5% (active). Under `CCCOC(=O)c1ccc(NC(=O)c2cc(Cl)ccc2OC)cc1` stands 0.345% (inactive); under `COc1ccc(/C(O)=C2/C(=O)C(=O)N(CCCN(C)C)C2c2cccc(Cl)c2)cc1OC` (stereo not drawn), 0.13% (inactive). In the case of `COC(=O)c1ccc(COc2cccc3c2CCN(Cc2cccc(C)c2)C3=O)o1`, the CPE inhibition was 0.825% (inactive). Under `CC(=O)Nc1ccc(Sc2ncnc3scc(-c4ccccc4)c23)cc1` stands 2.31% (inactive); under `COc1ccc(-c2cn(-c3ccccc3)c3[n+]2CCS3)cc1`, 7.46% (inactive); under `CC(Sc1nc(-c2ccccc2)cc(C(F)(F)F)n1)C(=O)Nc1ccc2c(c1)OCO2` (stereo not drawn), 3% (inactive). Under `O=C(/C=C/c1ccc(Cl)cc1Cl)N(Cc1ccccc1)C1CCS(=O)(=O)C1` (stereo not drawn) stands 38.5% (active).

In the case of `Cc1ccc(NC(=O)CSc2ccccc2NC(=O)c2ccccc2)cc1Cl`, the CPE inhibition was 2.96% (inactive). The same measure for `O=C(Nc1cc(Cl)ccc1Oc1ccccc1)c1ccc(F)cc1`: 7.54% (active). In the case of `C=CCn1c(SCC(=O)c2[nH]c(C)c(C(=O)OCC)c2C)nc2scc(-c3ccc(OC)cc3)c2c1=O`, the CPE inhibition result is “inactive”. The same measure for `O=C(CN1CCCCCCC1)N/N=C/c1ccccc1F`: 0.805% (inactive).

In the case of `Cc1noc(C)c1CN(C(=S)NC(C)C)c1ccccc1`, the CPE inhibition result was “inactive”. The same measure for `CCOC1OC(=O)C(Cl)=C1Nc1ccc(C)cc1C` (stereo not drawn): 0.385% (inactive). Under `O=C(c1ccc(COc2ccc(Cl)cc2)o1)N1N=C(C(F)F)CC1(O)C(F)F` (stereo not drawn) stands 3% (inactive); under `COC(=O)c1ccccc1NC(=S)N(Cc1ccc2c(c1)OCO2)Cc1cc2cc(C)ccc2[nH]c1=O`, 21.6% (active); under `CCC1Nc2ncnc(N3CCOCC3)c2N(Cc2ccc(Br)cc2)C1=O` (stereo not drawn), “inactive”. Regarding `O=C1C=C(c2ccccc2)C[C@@H](c2ccc3c(c2)OCO3)C1`, the CPE inhibition was 0.36% (inactive). For `O=C1[C@H]2[C@@H](c3ccc(Cl)cc3)N3C(=O)N(c4cccc(Cl)c4)C(=O)[C@@]3(Cc3ccccc3)[C@H]2C(=O)N1C1CCCCC1`, the CPE inhibition is 15.5% (active). Take `CS(=O)(=O)N1CCN(c2ccc([N+](=O)[O-])c(NCc3ccc(Cl)cc3)c2)CC1`: the CPE inhibition was 1.16% (inactive). `CC(C)CNC(=S)Nc1ccc(S(N)(=O)=O)cc1`: the CPE inhibition is 0.36% (inactive). Under `CC(=O)Nc1ccccc1C(=O)C(=O)Nc1cccc(C(=O)NCc2ccccc2)c1` stands “inactive”; under `COc1cc(/C=C(\C#N)C(=O)NC2CCCCC2C)ccc1OS(=O)(=O)c1ccc(C)cc1` (stereo not drawn), “inactive”. Turning to `Cc1ccc(S(=O)(=O)NCCC(c2ccccc2)c2ccco2)cc1` (stereo not drawn), the CPE inhibition result was “inactive”.

For `Cc1cc(C(=O)OC(C(=O)Nc2ccc(C)c(Cl)c2)c2ccccc2)c(C)o1` (stereo not drawn), the CPE inhibition is 14.6% (active).

For the compound `C=CCNC(=O)c1c(CSc2ccc(Cl)cc2)noc1C(=O)NCc1ccccc1`, the CPE inhibition was 11.2% (active).

On to `Cc1ccc(-n2c(SCC(=O)N3c4ccccc4Sc4ccccc43)nnc2-c2ccncc2)cc1`, for which the CPE inhibition is 13.2% (active). The same measure for `Cc1c(-c2ccc(Br)cc2)nc2ccccn12`: 1.3% (inactive).

Turning to `S=C(NCCN1CCOCC1)Nc1ccccc1Cl`, the CPE inhibition result was “inactive”. The same measure for `Cc1ccc(N=Nc2ccc(O)c3ncccc23)cc1`: 0.345% (inactive); for `CC(C)(C)OC(=O)NCC(=O)Oc1cc2oc(=O)cc(-c3ccccc3)c2cc1Cl`: 24.3% (active).

For the compound `Cc1cc(C)cc(-n2c(SCC(=O)Nc3cccc(S(=O)(=O)NC4=NCCCCC4)c3)nc3ccccc3c2=O)c1`, the CPE inhibition is 0.54% (inactive). `O=C1c2cccc3cccc(c23)C(=O)N1CCN1CCN(CC(O)COc2ccc3ccccc3c2)CC1` (stereo not drawn): the CPE inhibition result is “inactive”. `CC(=O)c1cc(-c2ccccc2)n(CC(=O)Nc2cccc(C)c2C)c1C`: the CPE inhibition is 0.49% (inactive). The same measure for `O=C(CCCC(=O)N1CCN(c2ccc([N+](=O)[O-])cc2)CC1)c1ccccc1`: 0.355% (inactive). The same measure for `CCOc1ccc(CSC(=N)N)cc1`: 0.245% (inactive); for `COc1ccc(CCC(=O)OCC(=O)Nc2ccc(C)c(S(=O)(=O)N(C)C)c2)cc1`: 0.745% (inactive).
